Sm TGR block: inhibitors of Schistosoma mansoni thioredoxin glutathione reductase | Potency, µM (top dose mostly 114 µM), actives largely listed as inhibitors | purified TGR, DTNB reduction, TNB absorbance 405 nm | actives 3% (n = 360,000) | AID 485364 | Q962Y6; also: nearly all actives have a fitted effect of over 60% in size
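First, TGR (20 nM dispensed) and NADPH were mixed with compound. Second, a 15 min room-temperature incubation followed. Third, further NADPH and then DTNB were added to start the reaction. Finally, TNB absorbance was monitored kinetically.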
AmpC inh no detg: blocks E. coli AmpC beta-lactamase in detergent-free assay. AID 485341. Potency, µM (doses to about 57.1 µM), usual class: inhibitors. P00811. actives 0.52% (n = 330,000). AmpC nitrocefin hydrolysis, absorbance 480 nm, 0.0001% Triton; also: nearly all actives have a fitted effect of over 20% in size
Target sequence (P00811 whole entry, looked up): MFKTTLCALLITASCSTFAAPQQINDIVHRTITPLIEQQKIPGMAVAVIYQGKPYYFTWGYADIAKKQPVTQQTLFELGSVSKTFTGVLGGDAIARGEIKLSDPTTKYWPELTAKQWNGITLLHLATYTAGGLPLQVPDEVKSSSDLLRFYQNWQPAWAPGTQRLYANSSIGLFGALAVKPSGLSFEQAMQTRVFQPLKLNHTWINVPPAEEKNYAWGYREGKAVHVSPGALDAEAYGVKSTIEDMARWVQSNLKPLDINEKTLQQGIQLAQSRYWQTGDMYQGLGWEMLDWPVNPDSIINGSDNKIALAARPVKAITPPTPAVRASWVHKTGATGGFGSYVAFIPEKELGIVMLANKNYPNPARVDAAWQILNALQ
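AmpC (5.3 nM in the dispensed reagent) in 20 mM phosphate pH 7.0 with 0.01% (detergent screen) or 0.0001% Triton X-100 was preincubated with compounds for 15 min at room temperature. Nitrocefin was then added from an 800 uM solution, and hydrolysis was followed at 480 nm.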
AmpC inh detg: inhibitors of E. coli AmpC beta-lactamase with detergent. actives 0.041% (n = 370,000). AmpC hydrolysis of nitrocefin, absorbance 480 nm, 0.01% Triton. Potency, µM (series often up to 114 µM), hits mostly inhibitors; also: nearly all actives have a fitted effect of over 25% in size
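20 mM phosphate pH 7.0 + 0.01% (detergent screen) or 0.0001% Triton X-100; 5.3 nM AmpC reagent; cpd preinc 15 min RT; nitrocefin (800 uM stock) to start; A480 q20 s × 4 min; Activity was normalised to no-enzyme and no-compound control wells.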
Hits are given with their value; 0 = inactive; ? = inconclusive; - = no result shown. An excerpt weighted towards active compounds, which were near 3.3% of everything screened. Calls follow the shape of the dose curve; as a rule, active = well fitted curve in the direction sought with a large enough effect; inconclusive = small, poorly fitted or top-dose-only effect, or another doubt; inactive = no such curve, though single readings can be large; an effect the other way counts as inactive or inconclusive.

SMILES | Sm TGR block | AmpC inh no detg | AmpC inh detg
COc1cc(NC(=O)c2noc3c2CC(C(C)(C)C)CC3)cc(OC)c1OC (configuration not stated) | 0 | - | 0
COc1cc([C@@H]2OC[C@@H]3[C@H]2CO[C@@H]3c2ccc3c(c2)OCO3)ccc1O | - | 0 | -
CC(C)(C)n1ncc2c(=O)n(CC(=O)NCc3ccc(F)cc3)cnc21 | 0 | 0 | 0
CCC1CCCCN1C(=O)CSc1nnc(-c2ccc(Cl)cc2)o1 (configuration not stated) | 0 | 0 | ?
CC(=O)NC(c1ccco1)c1cc(F)c2cccnc2c1O (configuration not stated) | ? | 0 | 0
CC(C)(C)NC(=O)CSc1ncccc1-c1nc2ccccc2[nH]1 | 0 | 0 | ?
Cc1ccccc1NC(=O)Cc1nc(COC(=O)c2ccc(Cl)c(S(N)(=O)=O)c2)cs1 | 0 | 35µM | 0
Cc1ccc(-n2nc(-c3ccco3)cc2C(=O)O)c(C)c1 | 11µM | 0 | 0
CCc1ccc(CNC(=O)c2cccc(-n3cnc4cccnc43)c2C)cc1 | 0 | - | 0
Cc1ccc(-c2nc(CS(=O)CC(=O)NCc3ccc(F)cc3)c(C)o2)cc1 (configuration not stated) | 0 | 0 | 0
CCCOC(=O)c1ccc(NC(=O)c2c(Cl)ccc(Cl)c2OC)cc1 | 0 | 28µM | 0
CCOC(=O)CNC(=O)c1ccc2[nH]c3c(c2c1)CCCC3 | ? | 0 | 0
COc1cc(S(=O)(=O)NCCc2c(C)[nH]c3ccc(C)cc23)ccc1Br | 0 | - | 0
CCn1nc(C)c(NC(=O)CCCSc2nc(-c3ccco3)cc(C(F)(F)F)n2)c1C | 50.1µM | 0 | ?
CCOC(=O)c1c(N2C(=O)CC(Sc3ccccc3C(=O)O)C2=O)sc2c1CCCC2 (configuration not stated) | - | 0 | 0
COc1ccc(/C(O)=C2/C(=O)C(=O)N(CCCN3CCOCC3)C2c2ccc(C)cc2)cc1 (configuration not stated) | 0 | 0 | ?
CNC(=O)Nc1ccc2snnc2c1 | 0 | 0 | 0
COC(=O)c1sc(N)c(C(=O)OC)c1COC(=O)C1CC(=O)N(Cc2ccco2)C1 (configuration not stated) | ? | 0 | 0
O=C1CC(c2ccccc2)Sc2ccccc2N1Cc1ccccc1F (configuration not stated) | 0 | - | 0
COc1ccc(OC)c(/C=N/N=C2\SCC(=O)N2Cc2ccco2)c1 | 0 | 0 | ?
COc1cccc(C(c2sc3nc(-c4ccco4)nn3c2O)N2CCN(C)CC2)c1 (configuration not stated) | 0 | - | 0
C=CCOc1ccccc1CN(C(=O)CCl)c1ccc2c(c1)OCO2 | 8.9µM | 0 | ?
Cc1ccc(C(=O)NC(=S)Nc2ccc(CN3CCCCC3)cc2)c(C)c1 | - | 0 | 0
COC(=O)CCCC1=CC2=C(c3ccccc3)C(=O)C(C)(OC(=O)C3CCCC3)C(=O)C2=CN1c1ccccc1 (configuration not stated) | 0 | 0 | 0
Cc1cc(COC(=O)C2N3C(=O)[C@@H](NC(=O)COc4ccccc4)[C@H]3SC2(C)C)on1 (some centres not stated) | 0 | 0 | 0
SMILES | Sm TGR block | AmpC inh no detg | AmpC inh detg
Cc1ccc(C2=NCCn3nc4cc([N+](=O)[O-])ccc4c32)cc1 | 40µM | 0 | 0
COc1cccc(CNC(=O)CCS(=O)(=O)c2cccc3nonc23)c1 | 45µM | 0 | ?
Cc1nn(CC(=O)NCc2ccc(OC(C)C)cc2)c(=O)c2c(C)n(-c3ccc(Cl)cc3)nc12 | 0 | - | 0
C=CCN1C(=O)/C(=C/c2ccc(Br)s2)C(=O)NC1=S | 2.5µM | 0 | 0
CCc1ccccc1NC(=O)CCNS(=O)(=O)c1ccc2c(c1)CCCC(=O)N2 | 0 | - | 0
CN(CC(=O)NCc1ccccc1Cl)S(=O)(=O)c1ccc2c(c1)n(C)c(=O)c(=O)n2C | 0 | 0 | 0
O=C(Nc1ccc2[nH]c3c(c2c1)CCCC3)c1ccco1 | 45µM | 0 | 0
CCOc1ccc(N2CC(NC(=O)C(=O)c3c[nH]c4ccccc34)CC2=O)cc1 (configuration not stated) | 0 | - | 0
COc1ccc(-c2nc(CS(=O)CC(=O)NCCc3ccc(Cl)cc3)c(C)o2)cc1OC (configuration not stated) | ? | - | 0
COc1ccc(S(=O)(=O)NCCc2csc3nc(-c4ccc(Cl)cc4)nn23)cc1C | 0 | - | 0
NC(=O)C1CCN(c2csc3ccc(F)cc3c2=O)CC1 | 0 | - | 0
COc1ccc(NC(=O)CN2C(=O)COc3ccc(S(=O)(=O)Nc4ccccc4)cc32)cc1OC | 0 | - | 0
O=C(COC(=O)C12CC3CC(CC(C3)C1)C2)Nc1nc2c(F)c(F)c(F)cc2s1 | 0 | 10µM | 0
CSCCC(=O)N(C)CC1CCN(CCc2cccc(C(F)(F)F)c2)CC1 | 0 | 0 | ?
Cc1ccc(C(C)C)c(OCc2ccc(C(=O)N/N=C/c3cccc(O)c3O)cc2)c1 | 0 | 8.9µM | 0
O=C(NCc1ccccc1)c1nc(S(=O)(=O)Cc2ccc(F)cc2)ncc1Cl | 5µM | - | 0
CN(C)CCCN1C(=O)C(O)=C(C(=O)c2cc3ccccc3o2)C1c1ccccc1 (configuration not stated) | 0 | 0 | 0
CCN(C(=O)c1cc2c(=O)oc3ccc(C)cc3c2s1)c1ccccc1F | 0 | - | 0
COC(=O)c1nn2c(C(F)(F)F)cc(-c3ccc(Br)o3)nc2c1Br | 45µM | 0 | ?
O=C(/C=C/c1ccc([N+](=O)[O-])cc1)Nc1cccc(C(=O)Nc2ccccc2C(=O)O)c1 | 0 | 35µM | 0
c1ccc(Nc2c(-c3ccco3)nc3ccccn23)cc1 | 0 | 0 | 0
COc1ccc(C)cc1S(=O)(=O)N(C)CC(=O)NCc1ccco1 | 32µM | 0 | ?
COc1ccc(OCC(=O)Nc2ccc(C)c(S(=O)(=O)N(C)C)c2)cc1 | 0 | 0 | 0
Cc1ccc(SCc2cc(=O)[nH]c(/N=C(\N)Nc3ccccc3Sc3ccccc3)n2)cc1 | 0 | 0 | ?
CN(Cc1ccco1)c1ncnc2ccc(-c3cccc(Cl)c3)cc12 | 0 | 0 | ?
SMILES | Sm TGR block | AmpC inh no detg | AmpC inh detg
O=c1c2ccccc2nc2ccc(NCc3ccco3)nn12 | ? | 0 | 0
O=C(N=C1c2ccccc2CN1c1cccc(Cl)c1)c1cccnc1 | 0 | 0 | ?
O=C(N/N=C/c1cc(Br)c(Br)o1)C(O)c1ccccc1 (configuration not stated) | 40µM | 0 | 0
CCc1ccccc1N1C(=O)C2CC(C)=C(C)CC2C1=O (configuration not stated) | ? | 0 | ?
COCC(=O)NCc1ccc2c(c1)cc(C)n2C | 0 | 0 | 0
COc1cc(CN2CCc3ccccc3C2)ccc1O | 20µM | 0 | 0
CCC1S/C(=N/N=C/c2ccco2)N(Cc2ccc(F)cc2)C1=O (configuration not stated) | ? | 0 | 0
CCOC(=O)c1sc(N)c(C(=O)OCC)c1COC(=O)C1CC(=O)N(Cc2ccco2)C1 (configuration not stated) | 40µM | 0 | 0
Cc1noc(NS(=O)(=O)c2ccc(NC(=O)C(C)C)cc2)c1C | 25µM | 0 | 0
Cc1[nH]c2ccccc2c1C(=O)CN1CCN(C2CCCCC2)CC1 | 40µM | 0 | 0
O=C(O)CC12CC3CC(C1)CC(n1ncc(NCC4CCCO4)c(Cl)c1=O)(C3)C2 (configuration not stated) | 40µM | 0 | 0
C=CCn1c(SCC(N)=O)nc2scc(-c3ccc(C)o3)c2c1=O | 18µM | 0 | 0
